{
  "source": "the supplement of paper PMC10338343",
  "note": "± gives the standard deviation.",
  "data": [
    {"tested_on": "MILI (PIWIL2) piRISC loaded with piRNA #1 (26 nt)", "experiment": "pre-steady-state target cleavage rate (min^-1); guide: piRNA #1 5'p-UGAGGUAGUAGGUUGUAUAGUAUCCA; MIWI and MILI are mouse PIWI proteins and EfPiwi is from a freshwater sponge; tags in brackets are library labels; higher = faster piRNA-guided slicing of the target", "details": "auxiliary factor: 500 nM mouse GTSF1", "summary_of_the_method": "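Cleave-'n-Seq reactions paired 0.1 nM transcribed, DNA-blocked target RNA library with 1 nM active affinity-purified piRISC holding one synthetic guide, plus or minus 500 nM GTSF1 partner protein, in HEPES–potassium acetate buffer at 33 °C for 0–8 or 0–960 min. After sequencing of uncleaved targets and normalisation to depth and weakly complementary targets, the pre-steady-state cleavage rate was taken from a burst-and-steady-state fit. Three trials were pooled, and k3 was capped at 0.0001 min^-1.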", "values": [
      {"sequence": "GGAGACCUAUAUAUACAACCUACUACCUCA", "pre-steady-state target cleavage rate": "0.0406 ± 0.0075"},
      {"sequence": "GGAGACGAUACUAUACAACCUACUACCCUCA", "pre-steady-state target cleavage rate": "0.176 ± 0.021"},
      {"sequence": "GGAGACGAUAGUAUACAACCUACUACCACA", "pre-steady-state target cleavage rate": "0.136 ± 0.015"},
      {"sequence": "GGAGACCUAACUAUACAAGCUACAACCUCA", "pre-steady-state target cleavage rate": "0.182 ± 0.026"},
      {"sequence": "GGAGACCUAACUAUACAACGUACUACCUGA", "pre-steady-state target cleavage rate": "0.00576 ± 0.0041"},
      {"sequence": "GGAGACCAUACUUUUCAACCUACUACCUCA", "pre-steady-state target cleavage rate": "0.153 ± 0.015"},
      {"sequence": "GGAGACCUUACUAUACAAGGAUGAUGGAGA [g13:g22:cont:t1A]", "pre-steady-state target cleavage rate": "< 0.0001"},
      {"sequence": "GGAGUGGAUACUGAUACAACCUACUACCUCA", "pre-steady-state target cleavage rate": "0.144 ± 0.01"},
      {"sequence": "GGAGACCUAUGUAUACAACCUACUACGAGA", "pre-steady-state target cleavage rate": "0.013 ± 0.0047"},
      {"sequence": "GGAGUGGAUACAAUACAACCUACUACCUCA", "pre-steady-state target cleavage rate": "0.174 ± 0.0095"},
      {"sequence": "GGAGACGAUACAAUACAACCUACUUCCUCA", "pre-steady-state target cleavage rate": "0.126 ± 0.024"},
      {"sequence": "GGAGACCUUACUUUACAACCUACUACCACA", "pre-steady-state target cleavage rate": "0.14 ± 0.018"},
      {"sequence": "GGAGACCUAUGAUUACAACCUACAUACCUCA", "pre-steady-state target cleavage rate": "0.00484 ± 0.0019"},
      {"sequence": "GGAGAGGAUACUAUACUACCUACAACCUCA", "pre-steady-state target cleavage rate": "0.102 ± 0.0092"},
      {"sequence": "GGAGACCUAUGAUAACAACCUUCUACCUCA", "pre-steady-state target cleavage rate": "0.0024 ± 0.0021"},
      {"sequence": "GGAGACCUAUCUAUACAACCUAGUACCUCA", "pre-steady-state target cleavage rate": "0.0209 ± 0.0054"}
    ]}
  ]
}
